Values joined by “and” are separate entries in the source; they are usually repeats but may differ in a detail not shown here. Equal values may be shown once. Some structures have more than one record in an assay (separate samples or runs), and their calls can disagree. Active and inactive are the calls of the source. How the source made its calls: active means hit-call score of the fitted dose curve at least 0.9, where 1 is the maximum; inactive means score below 0.9.

Chain of Aryl hydrocarbon receptor (Homo sapiens) (P35869 whole entry, looked up): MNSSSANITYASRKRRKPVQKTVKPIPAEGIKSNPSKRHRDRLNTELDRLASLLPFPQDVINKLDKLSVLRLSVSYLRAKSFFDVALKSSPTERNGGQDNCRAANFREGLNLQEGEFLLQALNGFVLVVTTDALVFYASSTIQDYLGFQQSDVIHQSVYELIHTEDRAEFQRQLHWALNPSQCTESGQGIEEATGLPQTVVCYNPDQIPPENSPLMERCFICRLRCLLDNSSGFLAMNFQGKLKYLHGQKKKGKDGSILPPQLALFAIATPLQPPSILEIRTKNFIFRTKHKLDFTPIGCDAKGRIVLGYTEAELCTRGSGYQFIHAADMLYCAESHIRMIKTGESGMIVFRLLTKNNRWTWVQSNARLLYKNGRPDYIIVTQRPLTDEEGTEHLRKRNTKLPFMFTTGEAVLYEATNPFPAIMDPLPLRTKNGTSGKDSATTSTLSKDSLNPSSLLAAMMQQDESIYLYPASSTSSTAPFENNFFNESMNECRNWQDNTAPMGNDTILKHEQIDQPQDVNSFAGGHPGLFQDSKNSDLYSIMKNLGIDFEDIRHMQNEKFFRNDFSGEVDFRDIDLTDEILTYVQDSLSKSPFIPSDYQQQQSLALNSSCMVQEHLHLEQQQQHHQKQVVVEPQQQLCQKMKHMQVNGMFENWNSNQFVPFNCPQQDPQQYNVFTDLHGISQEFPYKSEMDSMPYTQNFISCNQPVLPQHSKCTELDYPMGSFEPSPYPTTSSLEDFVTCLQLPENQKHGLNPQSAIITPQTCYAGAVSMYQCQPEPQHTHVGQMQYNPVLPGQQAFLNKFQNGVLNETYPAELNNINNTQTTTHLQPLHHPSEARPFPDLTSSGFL

System in the first assay: not listed separately
Briefly: ATG_DR4_LXR_CIS: Attagene CIS-FACTORIAL HepG2 Assay for human Liver X Receptor (LXR), DR4 submotif (AID 2282929). Conditions: HepG2 Attagene DR4 cis-reporter, mRNA transcription; actives raise or lower the signal. The procedure, abridged: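 Transiently transfected HepG2 liver cells; cis-regulated reporters; 24 h dosing. RT-PCR plus CE read-out of reporter mRNA. DMSO baseline, bidirectional curve fitting.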
As for `CCCC(=O)O`, the compound was called inactive.

`CCCCCCCC(=O)OC`: the result was inactive.

For `O=NO`, the outcome was inactive.

Regarding `CCCCCCC(CCCCCCCCCCC(=O)OCC(COC(C)=O)OC(C)=O)OC(C)=O` (stereo not given), the call was inactive.

For `NCCOCCOCCN`, the result was inactive.

Take `CSc1ccc(Oc2ccc(S(N)(=O)=O)cc2CN(C)C)cc1C`: the call was inactive.

Take `C=CCc1ccc(OC)c(OC)c1`: the compound was called inactive.

Take `CCCCC(CC)COP(=O)(OCC(CC)CCCC)OCC(CC)CCCC` (stereo not given): the outcome was inactive.

Turning to `O=C(N[C@@H](c1ccccc1)[C@@H]1CCCCN1)c1cccc(C(F)(F)F)c1Cl`, the compound was called inactive.

With `CC(=O)OCC(COC(C)=O)OC(C)=O`, the result was inactive.

Take `CN(C)CCCN1c2ccccc2Sc2ccc(Cl)cc21`: the AC50 (as a rule, the midpoint of the concentration-response curve, whichever way the signal moves) is 9.33 µM (active).

As for `CC(=O)O[C@]1(C(C)=O)CC[C@H]2[C@@H]3C=C(Cl)C4=CC(=O)[C@@H]5C[C@@H]5[C@]4(C)[C@H]3CC[C@@]21C`, the AC50 was 51.7 µM (active) [middle of 4 runs] and the result was inactive.

Regarding `NC=O`, the outcome was inactive.

For the compound `CC1(C)C(=O)NC(=O)N1CO`, the outcome was inactive.

As for `CC1=C(C)S(=O)(=O)CCS1(=O)=O`, the result was inactive.

On to `CC(COCC(C)OC(=O)c1ccccc1)OC(=O)c1ccccc1` (stereo not given), for which the call was inactive.

With `CCCCCCC(C=O)=Cc1ccccc1`, the compound was called inactive.

As to `NC1CCCCC1`, the call was inactive.

In the case of `CC(=O)S[C@H](C(=O)N[C@H]1Cc2ccccc2[C@H]2CCC[C@@H](C(=O)O)N2C1=O)C(C)C`, the result was inactive.

As to `Cc1c(C)c2c(c(C)c1O)CCC(C)(COc1ccc(CC3SC(=O)NC3=O)cc1)O2` (stereo not given), the half-maximal activity concentration (AC50) was 6.81 µM (active).

Regarding `C/C=C/c1ccc(OC)cc1`, the result was inactive.

Regarding `O=Cc1ccccc1C=O`, the result was inactive.

As to `CCCCCCCCCCCCCCOS(=O)(=O)O`, the outcome was inactive.

With `Cn1cnc2c1c(=O)[nH]c(=O)n2C`, the result was inactive.

Consider `Cc1cc(SC2=C(O)C[C@@](CCc3ccc(N)cc3)(C(C)C)OC2=O)c(C(C)(C)C)cc1CO`, for which the outcome was inactive.

On to `CCCCOC(=O)CCCCC(=O)OCCCC`, for which the compound was classed as inactive.

Turning to `Nc1nc(=S)c2[nH]cnc2[nH]1`, the call was inactive.

For `CCN(CC)CCOc1ccc(C(=C(Cl)c2ccccc2)c2ccccc2)cc1`, the concentration at half-maximal activity (AC50) was 3.89 µM (active) and 3.11 µM (active); the call was inactive.

In the case of `C#CC(O)C(CC)CCCC` (stereo not given), the half-maximal activity concentration (AC50) was 161 µM (active).

Another assay deals with Aryl hydrocarbon receptor (Homo sapiens) (UniProt P35869). Briefly: ATG_Ahr_CIS: Attagene CIS-FACTORIAL HepG2 Assay for human Aryl Hydrocarbon Receptor (Ahr) (AID 2282930). The conditions noted are these: HepG2 AhR cis-factorial reporter transcription; actives raise or lower the signal. Summed up:
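Values derive from bidirectional fitting against DMSO negative control. Underlying signal: cis-element reporter mRNA in transiently transfected HepG2, harvested 24 h post-dose and measured by RT-PCR plus capillary electrophoresis.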
Take `CCCC(=O)O`: the compound was classed as inactive.

In the case of `CCCCCCCC(=O)OC`, the outcome was inactive.

`O=NO`: the call was inactive.

Turning to `CCCCCCC(CCCCCCCCCCC(=O)OCC(COC(C)=O)OC(C)=O)OC(C)=O` (stereo not given), the result was inactive.

As to `NCCOCCOCCN`, the compound was classed as inactive.

In the case of `CSc1ccc(Oc2ccc(S(N)(=O)=O)cc2CN(C)C)cc1C`, the call was inactive.

Consider `C=CCc1ccc(OC)c(OC)c1`, for which the compound was classed as inactive.

`CCCCC(CC)COP(=O)(OCC(CC)CCCC)OCC(CC)CCCC` (stereo not given): the AC50 was 68.9 µM (active).

For the compound `O=C(N[C@@H](c1ccccc1)[C@@H]1CCCCN1)c1cccc(C(F)(F)F)c1Cl`, the outcome was inactive.

In the case of `CC(=O)OCC(COC(C)=O)OC(C)=O`, the call was inactive.

In the case of `CN(C)CCCN1c2ccccc2Sc2ccc(Cl)cc21`, the result was inactive.

Turning to `CC(=O)O[C@]1(C(C)=O)CC[C@H]2[C@@H]3C=C(Cl)C4=CC(=O)[C@@H]5C[C@@H]5[C@]4(C)[C@H]3CC[C@@]21C`, the AC50 was 150 µM (active) and 158 µM (active); the compound was classed as inactive.

In the case of `NC=O`, the compound was called inactive.

Take `CC1(C)C(=O)NC(=O)N1CO`: the call was inactive.

Consider `CC1=C(C)S(=O)(=O)CCS1(=O)=O`, for which the compound was called inactive.

In the case of `CC(COCC(C)OC(=O)c1ccccc1)OC(=O)c1ccccc1` (stereo not given), the call was inactive.

With `CCCCCCC(C=O)=Cc1ccccc1`, the AC50 was 37.4 µM (active) and 60 µM (active).

Regarding `NC1CCCCC1`, the call was inactive.

With `CC(=O)S[C@H](C(=O)N[C@H]1Cc2ccccc2[C@H]2CCC[C@@H](C(=O)O)N2C1=O)C(C)C`, the result was inactive.

For `Cc1c(C)c2c(c(C)c1O)CCC(C)(COc1ccc(CC3SC(=O)NC3=O)cc1)O2` (stereo not given), the call was inactive.

As for `C/C=C/c1ccc(OC)cc1`, the call was inactive.

With `O=Cc1ccccc1C=O`, the compound was called inactive.

In the case of `CCCCCCCCCCCCCCOS(=O)(=O)O`, the compound was classed as inactive.

As to `Cn1cnc2c1c(=O)[nH]c(=O)n2C`, the result was inactive.

Take `Cc1cc(SC2=C(O)C[C@@](CCc3ccc(N)cc3)(C(C)C)OC2=O)c(C(C)(C)C)cc1CO`: the result was inactive.

Turning to `CCCCOC(=O)CCCCC(=O)OCCCC`, the outcome was inactive.

As for `Nc1nc(=S)c2[nH]cnc2[nH]1`, the concentration at half-maximal activity (AC50) is 66.3 µM (active).

Turning to `C#CC(O)C(CC)CCCC` (stereo not given), the compound was called inactive.

System in a further assay: not listed separately
Briefly: ATG_AP_1_CIS: Attagene CIS-FACTORIAL HepG2 Assay for human Activator Protein 1 (AP-1) (AID 2282931). Conditions: HepG2 Attagene cis-factorial AP-1 reporter mRNA; actives raise or lower the signal. Summed up: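 We transfected HepG2 cells transiently with a set of cis-regulated reporter transcription units, dosed them for 24 h, and quantified reporter mRNA via RT-PCR and capillary electrophoresis, scoring gain or loss of signal relative to DMSO.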
As for `CCCC(=O)O`, the compound was called inactive.

`CCCCCCCC(=O)OC`: the compound was called inactive.

With `O=NO`, the compound was called inactive.

In the case of `NCCOCCOCCN`, the call was inactive.

In the case of `CSc1ccc(Oc2ccc(S(N)(=O)=O)cc2CN(C)C)cc1C`, the result was inactive.

As to `O=C(N[C@@H](c1ccccc1)[C@@H]1CCCCN1)c1cccc(C(F)(F)F)c1Cl`, the AC50 is 9.01 µM (active).

Regarding `CN(C)CCCN1c2ccccc2Sc2ccc(Cl)cc21`, the half-maximal activity concentration (AC50) is 18.2 µM (active).

In the case of `NC=O`, the call was inactive.

As to `CC1(C)C(=O)NC(=O)N1CO`, the outcome was inactive.

Consider `CC1=C(C)S(=O)(=O)CCS1(=O)=O`, for which the AC50 is 166 µM (active).

Take `CC(COCC(C)OC(=O)c1ccccc1)OC(=O)c1ccccc1` (stereo not given): the outcome was inactive.

`CC(=O)S[C@H](C(=O)N[C@H]1Cc2ccccc2[C@H]2CCC[C@@H](C(=O)O)N2C1=O)C(C)C`: the result was inactive.

As for `Cc1c(C)c2c(c(C)c1O)CCC(C)(COc1ccc(CC3SC(=O)NC3=O)cc1)O2` (stereo not given), the concentration at half-maximal activity (AC50) was 9.14 µM (active).

For the compound `C/C=C/c1ccc(OC)cc1`, the compound was classed as inactive.

As for `O=Cc1ccccc1C=O`, the result was inactive.

As to `CCCCCCCCCCCCCCOS(=O)(=O)O`, the call was inactive.

`Cn1cnc2c1c(=O)[nH]c(=O)n2C`: the outcome was inactive.

`Cc1cc(SC2=C(O)C[C@@](CCc3ccc(N)cc3)(C(C)C)OC2=O)c(C(C)(C)C)cc1CO`: the compound was classed as inactive.

Turning to `CCN(CC)CCOc1ccc(C(=C(Cl)c2ccccc2)c2ccccc2)cc1`, the result was inactive.

With `C#CC(O)C(CC)CCCC` (stereo not given), the AC50 is 100 µM (active).

The record behind these values is PubChem BioAssay (EPA / NIEHS).
